# Where “and” joins values, the source holds several entries; their conditions need not be identical. Equal entries are not always repeated. Among all 16,000 compounds or so, about 2,600 (16%) were called active. Inconclusive results (about 20%) are left out. Not all results are given here. Values without a mark were called inactive. The call rests on the fitted dose curve; in most records, active means well fitted curve in the direction sought with a large enough effect; inconclusive means small, poorly fitted or top-dose-only effect, or effect the other way; inactive means no such curve, though single readings can be large or run the other way.
# Molecular target: Cytochrome P450 2D6 (Homo sapiens) (UniProt P10635)
# Experiment: Cytochrome panel assay with activity outcomes
# Details: recombinant CYP, pro-luciferin dealkylation, luminescence, p450-cyp2d6; series mostly up to 57.1 µM; activity, negative = inhibition: at the top concentration
# On the % scale 0 is the no-effect control and ±100 the full control effect.
# Cytochrome P450 2D6 (Homo sapiens), sequence (P10635 whole entry, looked up): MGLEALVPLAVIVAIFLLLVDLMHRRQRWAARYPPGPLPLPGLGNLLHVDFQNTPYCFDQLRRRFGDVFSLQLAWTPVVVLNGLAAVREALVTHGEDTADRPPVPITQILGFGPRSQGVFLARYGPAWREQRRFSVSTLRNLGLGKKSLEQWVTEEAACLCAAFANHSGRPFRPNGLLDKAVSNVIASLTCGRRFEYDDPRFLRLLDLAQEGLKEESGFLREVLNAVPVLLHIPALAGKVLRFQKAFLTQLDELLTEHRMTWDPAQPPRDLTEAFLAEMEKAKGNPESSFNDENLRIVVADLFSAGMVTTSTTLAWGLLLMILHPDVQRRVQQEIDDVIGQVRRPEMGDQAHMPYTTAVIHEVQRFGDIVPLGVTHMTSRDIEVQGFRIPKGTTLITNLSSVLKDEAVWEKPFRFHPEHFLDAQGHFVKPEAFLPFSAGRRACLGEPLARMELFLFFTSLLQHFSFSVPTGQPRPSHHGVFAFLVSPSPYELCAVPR
SMILES,AC50,"activity, negative = inhibition"
Cn1c(=O)c2[nH]c(SCCN3CCOCC3)nc2n(C)c1=S,,0.168% [at 11.4 µM]
Cc1cc2c(cc1C)NC(c1nc3ccccc3[nH]1)C1=C(CC(C)(C)CC1=O)N2 (stereo not drawn),,-11.2%
COc1ccc(O[C@H]2C=C[C@@H](c3ccccc3)O[C@@H]2CO/N=C\[C@@H](C)[C@H](OCc2ccccc2)C(C)C)cc1,,8.39% [at 11.4 µM]
O=C1C=C[C@@H](O)[C@H]2[C@@H]3C(=O)N(c4cccc(Oc5ccccc5)c4)C(=O)[C@@H]3CC[C@H]12,,-0.0224% [at 11.4 µM]
COc1cc2ccc(=O)oc2cc1O,,-3.08% [at 25.6 µM]
Cc1noc(C)c1-c1cc(NCc2cccnc2)ncn1,,8.5%
COC(=O)CNC(=O)/C=C/c1ccc(OC)cc1,,-6.5%
CCCC/C=C/C(NC(=O)c1cccs1)c1ccccc1 (stereo not drawn),,1.02%
O=C(O)[C@H](CCc1ccccc1)N1C(=O)c2ccccc2C1=O,,15.2% [at 11.4 µM]
O=C(CN1CCN(c2ccc(Cl)cc2)CC1)Nc1ccc(F)c(F)c1,3.55 µM (active),
CCCc1nnc(SCC(=O)N2C(C)CCCC2C)n1CCCOC (stereo not drawn),,0.151%
CSc1ccc2c(c1)[C@H](N1CCN(C)CC1)Cc1ccccc1S2,3.98 µM (active) and 1.58 µM (active) and 316 nM (active),
O=[N+]([O-])c1cc(C(F)(F)F)ccc1NCCCCNS(=O)(=O)c1ccc2ccccc2c1,,-21.4%
CCSc1nnc(-c2ccccc2NC(C)=O)c(=O)[nH]1,,-26.1%
Cc1cnc(CNc2ncnc3ccc(-c4ccc5c(c4)OCO5)cc23)cn1,12.6 µM (active),
O=c1c2ccc([N+](=O)[O-])c3cccc(c32)c2nc3ccccc3n12,,-14.8%
O=C(c1ccncc1)N1CCC2(CCCN(C(c3ccccc3)c3ccccc3)C2)CC1,0.0398 µM (active),
c1csc(CNc2nc(-c3ccoc3)nc3ccccc23)c1,3.98 µM (active),
C/C(C[n+]1ccccc1)=N\N=C(N)N,,6.81% [at 11.4 µM]
CN(C)Cc1cc(O)c(O)c(CN(C)C)c1,,1.36% [at 11.4 µM]
CC1=C/C(=C(/c2ccc(O)c(C)c2)c2ccccc2C(=O)O)C=CC1=O,1.58 µM (active),

SMILES,AC50,"activity, negative = inhibition"
COc1ccc(C(=O)CCN(C)C)c2ccccc12,,-4.14% [at 11.4 µM]
CC1Cc2ccccc2N1C(=O)CCN1C(=O)C2C3C=CC(C3)C2C1=O (stereo not drawn),,-0.934%
O=C(Nc1cc(Sc2ccccn2)cc([N+](=O)[O-])c1)c1ccc(Cl)cc1,8.91 µM (active),
O=C(Cc1ccccc1)Nc1ccccc1N1CCOCC1,,-25.1%
O=C(Nc1cccc(Br)c1)/C(=C\c1cccnc1)NC(=O)c1ccco1,,-9.37%
Cc1cccc(C(=O)N/N=C/c2ccc(OCC(=O)N3CCCCC3)cc2)c1,,-11.8%
CCOC(=O)COc1cc(OCC(=O)OCC)c2c(=O)cc(-c3ccccc3)oc2c1,,32.3%
COc1cccc(/C=N/n2c(=S)n(C)c3cc(C)c(C)cc32)c1OC,,6.36%
COc1cccc(-c2cc(C(=O)N/N=C/c3ccc(OC)c(COC(C)=O)c3)c3ccccc3n2)c1,,32%
COCCn1nc2cc(C(=O)NCC34CC5CC(CC(C5)C3)C4)ccc2c1OC,,-16.5%
CCCn1cnc2c(SCC(=O)O)nc(N)nc21,,7.62% [at 11.4 µM]
CC(C)=CCc1c2c(c3occ(-c4ccc(O)c(O)c4)c(=O)c3c1O)C=CC(C)(C)O2,,-0.0819% [at 11.4 µM]
CN1CCN(c2ncc3ncc(=O)n(Cc4ccc(F)cc4)c3n2)CC1,,-8.01%
COCCNc1nc(-c2cccc(OC)c2)nc2ccccc12,20 µM (active),
NS(=O)(=O)c1ccc(N=Nc2ccc(O)c(C(=O)O)c2)cc1,,-7.58% [at 11.4 µM]
C=C(Br)CN(C)CC(=C)Br,,9.77% [at 11.4 µM]
CN(C)c1ccc(-c2nc(N3CCNCC3)c3ccccc3n2)cc1,12.6 µM (active),
O=C(N/N=C/c1ccc(O)cc1)c1csc2ccccc12,,1.92%
Cc1nnc(S(=O)(=O)c2ccc(N=Nc3c(N)nc(N)nc3N)cc2)s1,,18% [at 11.4 µM]
CC(C)CCNC(=O)Cc1ccccc1[N+](=O)[O-],,-21.8%
O=C(N/N=C1/C[C@@H](O)[C@@H](O)[C@@H]2[C@@H]3C(=O)N(Cc4ccccc4)C(=O)[C@H]3CC[C@@H]12)OCc1ccccc1,,9.46% [at 11.4 µM]

SMILES,AC50,"activity, negative = inhibition"
O=C(CCCn1c(=S)[nH]c2cc3c(cc2c1=O)OCO3)N1CCN(c2ncccn2)CC1,5.01 µM (active),
Nc1nc(SCc2ccccc2Cl)cc(C(=O)O)n1,,4.28% [at 11.4 µM]
CC(=O)N1CCC2(CC1)CCN(c1ccccn1)CC2,,6.43%
Cc1ccc(NC(=O)N/C=C/c2ccc(Cl)cc2)cc1,,8.55%
CCOc1ccc(NC(=S)N(Cc2ccc(N(C)C)cc2)Cc2ccco2)cc1,8.91 µM (active),
CCCCCCCCCCCC1=C(O)C(=O)C=C(O)C1=O,2 µM (active),
COC(=O)N1CCC2(CCN(C(=O)Nc3ccccc3)CC2)CC1,,-11.2%
COc1cccc(C(=O)Nc2ccc(-c3nnc(-c4ccco4)o3)cc2)c1,inactive,
CCCC1(C(=O)OC)C=C2C(=C(c3ccccc3)C(=O)C2C)CN1 (stereo not drawn),,-9.45%
NS(=O)(=O)c1ccc(NCc2cnc3ccccc3n2)cc1,,16.5% [at 11.4 µM]
COc1cccc([C@H]2Oc3ccc(OC)cc3/C(=N\O[C@@H]3O[C@H](COC(C)=O)[C@H](OC(C)=O)[C@H](OC(C)=O)[C@H]3OC(C)=O)[C@@H]2O)c1,3.16 µM (active),
O=C(NC1(C(F)(F)F)NC(=O)N(Cc2cccnc2)C1=O)c1ccccc1 (stereo not drawn),,-26%
CCc1ccc(C(=O)CN(C#N)c2nc(C)cc(C)n2)cc1,6.31 µM (active),
COc1ccc(-n2cnnc2)cc1,,-10%
COC(=O)C/C=C\[C@@H](C)[C@@H](/C=N\OC[C@@H](C)[C@H](OCc1ccccc1)C(C)C)OC,,-9.09% [at 11.4 µM]
CCc1cc2c(nc1CC)CCN(CC/C(C)=N/O[C@@H](C)c1cn([C@H](CO)Cc3ccccc3)nn1)C2,,2.14% [at 11.4 µM]
Cc1cc(=Nc2ccc3c(c2)c(N)cc(C)[n+]3C)nc(N)n1C,,2.81% [at 11.4 µM]
NS(=O)(=O)c1ccc(NC(=O)Nc2cccc3ccccc23)cc1,,-5.78% [at 11.4 µM]
CCc1ccc(N2C(=O)c3ccc4c5c(ccc(c35)C2=O)CC4)cc1,,-7.44%
CCSc1nnc2n(N)c(=O)c3ccccc3n12,,-7.64%
Cc1ccsc1-c1nc(-c2ccccc2)c(-c2ccccc2)[nH]1,,-0.505%
